Reference: PubChem BioAssay AID2108 (National Center for Advancing Translational Sciences (NCATS), 2009)
Inconclusive results are not listed. Unmarked numbers belong to inactive results. The call rests on the fitted dose curve; in most records, active means well fitted curve in the direction sought with a large enough effect; inconclusive means small, poorly fitted or top-dose-only effect, or effect the other way, or another doubt; inactive means no such curve, though single readings can be large or run the other way.

What follows are compounds tested against Alpha-galactosidase A (Homo sapiens) (UniProt P06280) (assay: Confirmation of Inhibitors of Human alpha-Galactosidase Using Spleen Homogenate). Conditions: alpha-galactosidase enzyme activity; series mostly up to 56.2 µM; activity change: at the top concentration.
Chain of Alpha-galactosidase A (Homo sapiens) (P06280 32-429 limits assumed): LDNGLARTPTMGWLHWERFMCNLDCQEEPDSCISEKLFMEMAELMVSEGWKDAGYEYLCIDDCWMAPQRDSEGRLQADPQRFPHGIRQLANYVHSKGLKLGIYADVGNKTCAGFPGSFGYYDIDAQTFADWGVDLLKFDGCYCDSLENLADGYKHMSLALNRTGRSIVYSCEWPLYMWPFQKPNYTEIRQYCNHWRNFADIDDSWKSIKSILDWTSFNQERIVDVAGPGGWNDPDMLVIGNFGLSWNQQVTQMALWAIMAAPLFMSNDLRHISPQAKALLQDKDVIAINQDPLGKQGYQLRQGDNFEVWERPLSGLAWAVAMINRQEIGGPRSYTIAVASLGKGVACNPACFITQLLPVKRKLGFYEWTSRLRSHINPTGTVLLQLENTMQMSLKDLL
Summary of the method: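 AC50 values come from Hill-equation fits of normalised 4-methylumbelliferone fluorescence (365/440 nm, read after NaOH/glycine stop). Enzyme source: spleen homogenate; substrate 1 mM final; pH 5.0 citrate buffer; 40 min at 37C; compound titration 0.5 nM–58 uM.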
Further: 0% is about no effect.

Point of comparison: `N#Cc1c(Cl)cccc1N1CCC(C(N)=O)CC1`, “activity change” value 0.0336%. Against it:
- O=C1CC(c2ccccc2)Cc2nc(NCc3ccco3)ncc21 (configuration not stated) — lower, -2.65%
- CCc1sc(-c2cc3cccc(OC)c3oc2=O)nc1-c1ccccc1 — higher, 7.38%
- O=C(Nc1ccc(OCC(=O)N2CCN(S(=O)(=O)c3ccccc3)CC2)cc1)c1ccco1 — higher, 2.43%
- O=c1oc2ccccc2cc1-c1nc2c(s1)CCc1ccccc1-2 — higher, 3.53%
- O=S(=O)(c1cccc(Br)c1)N1CCOCC1 — lower, -13.3%
- Cc1ccc2nc(-c3ccccc3N)[nH]c2c1 — higher, 20.8%
- CC(=O)c1ccc(S(=O)(=O)N2CCOCC2)cc1 — higher, 3.77%
- O=C(c1ccccc1)N1CCN(S(=O)(=O)c2ccccc2)CC1 — higher, 12%
- CCc1sc(-c2cc3ccc(O)cc3oc2=O)nc1-c1ccc(C)cc1 — higher, 23.7%
- CN(C)CC/C=C1/c2ccccc2Sc2c(O)cc(Cl)cc21 — lower, -10.2%
- COC(=O)c1ccc(S(=O)(=O)N2CCOCC2)cc1 — lower, -5.18%
- Cn1c(=O)c2c(nc(NCc3ccc4c(c3)OCO4)n2Cc2ccc(F)cc2)n(C)c1=O — lower, -1.94%
- Cc1ccc(-c2nc(-c3cc4cc(Cl)ccc4oc3=O)sc2C)cc1 — higher, 9.45%
- Oc1ccccc1C1CC(c2cccs2)=NC(c2ccc(Cl)cc2)N1 (configuration not stated) — higher, 2.01%
- COc1cccc(NC(=S)NCc2ccc3c(c2)cc(C)n3C)c1 — lower, -0.234%
- O=c1ccc2cc(O)c(O)cc2o1 — higher, 5.16%
- Nc1c(NCCN2CCCCC2)c2ccccc2oc1=O — lower, -3.82%
- Cc1cc(/C=N/NC(=O)c2ccc(O)cc2)c(C)n1C1CC1 — higher, 1.75%
- O=S(=O)(c1ccc(Cl)cc1)N1CCOCC1 — higher, 5.93%
- O=C(O)Cc1sc(-c2cc3ccccc3oc2=O)nc1-c1ccc(Br)cc1 — higher, 3.08%
- Cn1cnc2c(NCc3ccccc3)nc(NCCO)nc21 — higher, 4.37%
- Cc1nc(SCC(=O)N2CCN(c3ccccc3)CC2)c2oc3ccccc3c2n1 — higher, 11.7%
- Cc1ccc(-c2nc(-c3cc4ccccc4oc3=O)sc2C)cc1 — higher, 12.7%
- O=C(/C=C/c1ccc(O)c(O)c1)c1ccc(O[C@@H]2O[C@H](CO)[C@@H](O)[C@H](O)[C@H]2O)c(O)c1O — lower, -9.67%
- Cc1oc2c(O)c(O)ccc2c(=O)c1-c1cnn(-c2ccccc2)c1 — lower, -10.3%
- CCN(CC)c1ccc(-c2nc3cnccn3c2NC2CCCC2)cc1 — lower, -11%
- Cc1cccc(NC(=O)c2nc[nH]c2C(=O)N[C@@H](CCCCNC(=O)OC(C)(C)C)C(=O)OC(C)(C)C)c1 — lower, -3.5%
- CC(C)NCC(O)COc1cccc2[nH]ccc12 (configuration not stated) — lower, -0.401%

Point of comparison: `O=C(CC(c1ccccc1)c1cc(Br)ccc1O)NCCN1CCOCC1` (configuration not stated), “activity change” value 5.29% [at 23.6 µM]. Against it:
- COc1cc(-c2cc(N3C(=O)Nc4ccccc4N3O)n[nH]2)cc(OC)c1OC — higher, 6.53% [at 23.6 µM]
- COc1ccccc1NC(=O)c1ccc(Br)o1 — lower, 2.69% [at 23.6 µM]
- Cc1cccc2cc3c(NC(=O)c4ccccn4)nn(C)c3nc12 — lower, 4.42% [at 23.6 µM]
- CC(=O)Nc1cccc2c1C(=O)NC2=O — lower, -6.6% [at 23.6 µM]
- O=C(O)C[C@@H]1C(=O)O[C@@H]2C(COC(=O)c3cc(O)c(O)c(O)c3)O[C@@H](OC(=O)c3cc(O)c(O)c(O)c3)[C@@H](OC(=O)c3cc(O)c(O)c4c3[C@H]1[C@H](O)C(=O)O4)[C@H]2OC(=O)c1cc(O)c(O)c(O)c1 (some centres not stated) — lower, 2.68% [at 23.6 µM]
- COc1cc(NC(=O)CN2CCN(c3ccccc3F)CC2)c(C)cc1[N+](=O)[O-] — lower, 1.56% [at 23.6 µM]
- O=C1CC(N2CCN(c3cccc(C(F)(F)F)c3)CC2)C(=O)N1c1ccc(F)cc1 (configuration not stated) — lower, -6.67% [at 23.6 µM]
